Experimental findings from PubChem BioAssay (NCATS) are described below.

One assay deals with CRL-7250. Description: Cytotoxic Profiling of Annotated Libraries Using Quantitative High-Throughput Screening (AID 1296008). For max response: % is set by controls: 0 for no effect and ±100 for the full control effect. The following applies: Five cell lines viability, CellTiter-Glo ATP luminescence, 48-72 h; max response: hits give low values. In a few lines:
(§1)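 Cytotoxicity was measured as CellTiter-Glo ATP luminescence, read after 10 min at room temperature. Compound treatment of the cells lasted 48 or 72 hr at 37 degrees Celsius in a qHTS format.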
A general note: ATP-based viability assays read luminescence as a measure of living cells.

The next assay relates to HEK293. The description is as above. The following applies: Five cell lines viability, CellTiter-Glo ATP luminescence, 48-72 h; max response: hits give low values. In outline:
as §1

Assay [1] has as its system HaCat. The description is as above. The following applies: Five cell lines viability, CellTiter-Glo ATP luminescence, 48-72 h; max response: hits give low values. In a few lines: as §1
The next assay relates to NIH3T3. Described as above. The following applies: Five cell lines viability, CellTiter-Glo ATP luminescence, 48-72 h; max response: hits give low values. In a few lines:
as §1

Assay [2] relates to HACAT. In words: qHTS assay to identify novel small-molecules to repurpose for Merkel cell carcinoma treatment (AID 1296009). The following applies: MCC and control cell lines, CellTiter-Glo viability, 72 h; at 44.8 µM (top of the series) unless noted. In outline: (§2)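 Cell viability measured by CellTiter-Glo following 72 hr compound treatment at 37 degree celsius, with NPC and MIPE libraries tested in 8- and 11-point concentration series.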

In another assay the test system is HEK293T. The description is as above. The following applies: MCC and control cell lines, CellTiter-Glo viability, 72 h; at 44.8 µM (top of the series) unless noted. In a few lines: as §2
The test system of a further assay is MCC-13. Described as above. The following applies: MCC and control cell lines, CellTiter-Glo viability, 72 h; series mostly up to 46 µM. In a few lines: as §2
Another assay concerns TAB165. Description: qHTS profiling for inhibitors of Plasmodium falciparum proliferation (AID 504749). The following applies: P. falciparum in erythrocytes, SYBR Green DNA, 72 h; series mostly up to 28.7 µM. In outline:
(§3)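 In a 72 h erythrocytic culture (37 C, humidified, 5% CO2) at 2.5% hematocrit and 0.3% starting parasitemia, compounds were tested; SYBR Green I in detergent lysis buffer stained parasite DNA overnight.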
A general note: Quantitative high-throughput screening tests each substance at several concentrations.

Another assay has as its system W2. The description is as above. The following applies: P. falciparum in erythrocytes, SYBR Green DNA, 72 h; series mostly up to 28.7 µM. In outline:
as §3

Results filed as inconclusive are left out. Unmarked numbers belong to inactive results. Active and inactive are the calls of the source. Calls come from the whole dose curve; as a rule, active = well fitted inhibition curve with a large enough effect; inconclusive = small, poorly fitted or top-dose-only effect; inactive = flat fitted curve, though single readings scatter.
Note: nearly all actives have a fitted effect of over 60% in size.
Potency is the fitted concentration of half-maximal effect.

As to `N=C(N)N`, the max response in the assay on CRL-7250 was -5.46%. In addition, the outcome with HEK293, with HaCat [1], in the assay on NIH3T3, in the assay on HACAT [2] and with HEK293T was inactive. In addition, the Potency entry in the assay with MCC-13 was “inactive”.
With `C[N+]1(C)[C@@H]2CC(OC(=O)[C@H](CO)c3ccccc3)C[C@H]1[C@@H]1O[C@@H]12` (stereo not given in full), the molecule was classed as inactive in the assay with CRL-7250, in the assay on HEK293, in the assay on HaCat [1], in the assay with HACAT [2] and with HEK293T. For the same molecule, in the assay on NIH3T3, the max response was 4.27%. Further, in the assay with MCC-13, the Potency entry is “inactive”.
On to `CCCCCCCCCCCCCCCC(=O)OC(C)C`, for which the Potency result with TAB165, with W2 and in the assay on MCC-13 was “inactive” in each case. Further, the max response in the assay on CRL-7250 was 3.48%; with HEK293 it was -10.5%; in the assay with HaCat [1] it was -20.5%. Besides, the result in the assay with NIH3T3 was inactive.
As to `CC(=O)SCC(CC(=O)c1ccc(C)cc1)C(=O)O` (stereo not given), the max response with CRL-7250 was 2.17%; with HaCat [1] it was -9.14%; in the assay with NIH3T3 it was -1.54%. Moreover, the molecule was called inactive in the assay with HEK293 and in the assay with HEK293T. For the same molecule, in the assay with MCC-13, the Potency result is “inactive”.
As for `O=C(CS)Nc1ccccc1`, the max response with CRL-7250 was -21.9%; in the assay on HEK293, -28.6%; in the assay on NIH3T3, 0.87%. In addition, the molecule was classed as inactive in the assay on HaCat [1] and with HACAT [2]. Besides, the Potency result in the assay on MCC-13 is “inactive”.
`c1ccc2sc(SN3CCOCC3)nc2c1`: the result in the assay with CRL-7250, with HEK293, in the assay with HaCat [1], in the assay with HACAT [2] and in the assay on HEK293T was inactive. Besides, the max response with NIH3T3 is 0.685%. The Potency result in the assay with MCC-13 is “inactive”.
As to `O=C(Nc1ccc2[nH]ncc2c1)C1CCC1`, the outcome in the assay with CRL-7250 was inactive. For the same molecule, the max response in the assay on HEK293 is 0.86%; with HaCat [1] it was -2.65%; in the assay on NIH3T3, 4.63%.
As to `O=C(O)Cc1ccc2c(c1)C(=O)c1ccccc1CO2`, the molecule was classed as inactive in the assay with CRL-7250 and in the assay on NIH3T3. Also, the max response is -3.93% in the assay on HEK293 and 4.48% with HaCat [1]. Besides, the Potency entry with MCC-13 is “inactive”.
On to `CCCSc1ccc2nc(NC(=O)OC)[nH]c2c1`, for which the Potency entry with TAB165 was “inactive”. For the same molecule, the Potency with CRL-7250 was 5.96 µM (active); in the assay with HEK293, 0.75 µM (active); in the assay with NIH3T3, 1.88 µM (active); in the assay with MCC-13 it was 1.68 µM (active). Further, the max response in the assay with HaCat [1] was -6.26%.
As to `CN(C)CCn1nnnc1SCC1=C(C(=O)O)N2C(=O)[C@@H](NC(=O)Cc3csc(N)n3)[C@H]2SC1`, the values for the max response in the assay on CRL-7250 and in the assay with HEK293 were -7.23% and -4.49%, respectively. The outcome in the assay on HaCat [1], in the assay on NIH3T3 and with HACAT [2] was inactive. Also, the Potency entry in the assay with MCC-13 was “inactive”.
`CC1(C)S[C@@H]2[C@H](NC(=O)[C@H](NC(=O)N3CCN(S(C)(=O)=O)C3=O)c3ccccc3)C(=O)N2[C@H]1C(=O)O`: the Potency entry in the assay with TAB165 and in the assay with W2 was “inactive” throughout. Moreover, the max response with CRL-7250 was 4.22%; with HEK293 it was -0.837%. For the same molecule, the molecule was classed as inactive with HaCat [1], in the assay on NIH3T3 and in the assay on HACAT [2].
With `O=C(O)CC1CC(c2ccccc2)=NO1` (stereo not given), the max response is -3.03% in the assay with CRL-7250, 0.396% in the assay on HEK293, -1.53% in the assay with HaCat [1] and -6.76% in the assay with NIH3T3.
With `CO[C@@]1(NC(=O)Cc2cccs2)C(=O)N2C(C(=O)O)=C(COC(N)=O)CS[C@@H]21`, the outcome in the assay on CRL-7250, in the assay on HEK293, with HaCat [1], in the assay with NIH3T3, in the assay with HACAT [2] and with HEK293T was inactive. In the assay on MCC-13, the Potency result is “inactive”.
For `COc1ccnc2c1CCCCC2S(=O)c1nc2ccccc2[nH]1` (stereo not given), the max response in the assay on CRL-7250 is -8.92%; with HEK293 it was -19.1%; in the assay with NIH3T3, -4.2%. In addition, the molecule was called inactive with HaCat [1] and in the assay on HACAT [2]. Also, the Potency entry with MCC-13 is “inactive”.
With `CN(C)c1ccc(C(=C2C=CC(=[N+](C)C)C=C2)c2ccccc2)cc1`, the Potency with TAB165 was 5.01 µM (active); in the assay with W2, 1.35 µM (active); with CRL-7250, 0.0841 µM (active); in the assay with HEK293, 0.0944 µM (active); with HaCat [1], 0.266 µM (active); in the assay on NIH3T3, 0.237 µM (active). In addition, the Potency with MCC-13 is 0.0376 µM (active).
As for `COc1cc2c3cc1Oc1cc(ccc1O)C[C@@H]1c4c(cc(OC)c(O)c4Oc4ccc(cc4)C[C@@H]3N(C)CC2)CC[N+]1(C)C`, the Potency entry in the assay with TAB165, in the assay with W2 and with MCC-13 was “inactive” throughout. Besides, the max response with CRL-7250 was 1.72%; in the assay on HaCat [1], 1.8%; in the assay on NIH3T3, 4.48%. Further, the molecule was called inactive with HEK293 and with HEK293T.
For `Cc1c(N)c(=O)n(-c2ccccc2)n1C`, the results for the max response with CRL-7250, with HEK293 and with NIH3T3 were 4.52%, -1.84% and -4.09%, respectively. In addition, the call in the assay on HaCat [1] and in the assay on HACAT [2] was inactive. For the same molecule, the Potency result with MCC-13 is “inactive”.
As for `CC(C)(C)c1nnc(NS(=O)(=O)c2ccc(N)cc2)s1`, the max response in the assay with CRL-7250 is 2.87%; in the assay with HEK293 it was -1.6%; in the assay on NIH3T3 it was -3.74%. For the same molecule, the outcome with HaCat [1] and in the assay on HACAT [2] was inactive. In addition, the Potency result with MCC-13 was “inactive”.
Take `CCCCCCCC/C=C/C(=O)O`: the outcome with CRL-7250, in the assay on HaCat [1] and with HACAT [2] was inactive. Besides, the values for the max response with HEK293 and with NIH3T3 were 0.673% and 2.83%, respectively. The Potency result in the assay on MCC-13 is “inactive”.
`[O-][n+]1ccccc1SSc1cccc[n+]1[O-]`: the Potency in the assay with TAB165 is 0.891 µM (active); in the assay on W2 it was 0.757 µM (active); in the assay with CRL-7250, 0.461 µM (active); with HEK293 it was 0.411 µM (active); in the assay on HaCat [1] it was 0.731 µM (active); with NIH3T3, 0.164 µM (active). Further, in the assay on MCC-13, the Potency is 0.326 µM (active).
Regarding `Nc1ccc(O)c(C(=O)O)c1`, the Potency entry in the assay with TAB165, in the assay with W2 and in the assay on MCC-13 was “inactive” in each case. The molecule was called inactive with CRL-7250, in the assay with HaCat [1], in the assay with NIH3T3 and in the assay on HACAT [2]. Moreover, the max response in the assay with HEK293 was -8.37%.
As to `CN1[C@@H]2CC[C@H]1CC(OC(c1ccccc1)c1ccccc1)C2` (stereo not given in full), the Potency was 11.2 µM (active) in the assay on TAB165 and 1.9 µM (active) with W2. In addition, the figures for the max response with CRL-7250, with HEK293 and in the assay with NIH3T3 were 0.151%, -16.7% and -0.104%, respectively. Moreover, the molecule was classed as inactive with HaCat [1] and with HACAT [2].
